# Assay results reported in PubChem BioAssay (NCATS).
# A number with no mark means an inactive call. Inconclusive results are not listed. Entries that show only a call come without a potency. Activity calls are given as the source filed them. Unless noted, the call rests on the fitted dose curve; in most records, active means well fitted curve in the direction sought with a large enough effect; inconclusive means small, poorly fitted or top-dose-only effect, or another doubt; inactive means no such curve, though single readings can be large; an effect the other way counts as inactive or inconclusive.
# Legend:
# [1] = molecular target: Cytochrome P450 1A2 (Homo sapiens) (UniProt P05177); experiment: p450-cyp1a2 (AID 410; calls by dose curve; further: potency means the concentration at half of the fitted maximal effect)
# Procedure, shortened: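 Human CYP1A2 (20nM) demethylated Luciferin-ME at its Km (100uM) in 100mM KPO4. After 10 min compound preincubation, NADPH regeneration ran the reaction 60 min at room temperature. Luciferin was read by luminescence, normalized to 57 uM furafylline.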
# [2] = NFAT Signaling Pathway (AID 444; active means well fitted curve in either direction with a large enough effect, not every such curve was filed as active;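 further: carbachol stimulus at about its EC50 of 1 µM final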); settings: Jurkat NFAT-bla M1, carbachol, beta-lactamase ratio, 5 h; at 38 µM (top of the series)
# Procedure, shortened: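 Jurkat cells carrying an NFAT-driven β-lactamase reporter and co-transfected muscarinic M1 receptor were treated with compound plus carbachol (1 uM final, an EC50 level) for 5 h at 37 °C. CCF4 loading followed for 1 h at RT; 460/530 nm ratio gave %activity.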
# [3] = Stat Signaling Pathway (AID 446; active means well fitted curve in either direction with a large enough effect, not every such curve was filed as active;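 further: ME-180 cervical cancer cells given 40 pM IL-6 alongside compound; SIE-controlled beta-lactamase reporter measured as 460/530 nm FRET emission ratio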); settings: ME-180 (cervical carcinoma) SIE beta-lactamase reporter, IL-6 stimulated, 5 h; at 38 µM (top of the series)
# Procedure, shortened: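 IL-6/STAT signaling read in ME-180 cells via an SIE beta-lactamase reporter. Stimulus was 40 pM IL-6 (its AC50) for 5 hrs, so both activation and inhibition register.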
# [4] = molecular target: Glucocorticoid receptor (Homo sapiens) (UniProt P04150); experiment: GR-GFP Redistribution (AID 450;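 active means compounds whose dose series gives a full or clear partial fitted curve of increased nuclear translocation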; further: potency means the concentration at half of the fitted maximal effect); settings: U2OS GR-GFP nuclear translocation, laser cytometry, 2 h
# Chain of Glucocorticoid receptor (Homo sapiens) (P04150 whole entry, looked up, the tested form may be a part): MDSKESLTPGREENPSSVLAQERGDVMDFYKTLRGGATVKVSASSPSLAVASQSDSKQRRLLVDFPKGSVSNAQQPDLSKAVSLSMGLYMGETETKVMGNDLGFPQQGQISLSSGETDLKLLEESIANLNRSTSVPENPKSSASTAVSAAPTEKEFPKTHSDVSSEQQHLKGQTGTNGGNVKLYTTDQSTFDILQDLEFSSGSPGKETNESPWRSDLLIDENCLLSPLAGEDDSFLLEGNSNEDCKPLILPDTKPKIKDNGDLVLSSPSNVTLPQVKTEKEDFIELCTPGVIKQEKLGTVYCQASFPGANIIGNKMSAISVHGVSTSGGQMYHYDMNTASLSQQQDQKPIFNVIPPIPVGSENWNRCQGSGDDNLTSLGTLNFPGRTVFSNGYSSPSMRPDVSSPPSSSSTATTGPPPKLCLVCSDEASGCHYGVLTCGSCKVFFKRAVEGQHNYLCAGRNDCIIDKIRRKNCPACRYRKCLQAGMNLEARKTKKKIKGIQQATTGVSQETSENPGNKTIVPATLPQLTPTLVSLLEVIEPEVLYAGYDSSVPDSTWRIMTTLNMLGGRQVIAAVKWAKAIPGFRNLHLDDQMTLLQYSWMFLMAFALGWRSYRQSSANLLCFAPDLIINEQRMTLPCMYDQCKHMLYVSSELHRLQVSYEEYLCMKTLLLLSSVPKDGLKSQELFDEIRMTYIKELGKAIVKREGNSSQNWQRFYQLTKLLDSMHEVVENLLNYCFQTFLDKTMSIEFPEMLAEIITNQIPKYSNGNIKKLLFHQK
# [5] = molecular target: Glucocorticoid receptor (Homo sapiens) (UniProt P04150); experiment: GR-EFC Redistribution (AID 451; calls by dose curve; further: potency means the concentration at half of the fitted maximal effect); settings: CHO-K1 GR-EFC translocation, beta-gal luminescence, 2 h
# Procedure, shortened: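 CHO-K1 cells stably expressing nuclear-localized β-gal enzyme acceptor and GR fused C-terminally to the enzyme donor fragment; ligand-driven nuclear translocation restores β-gal by complementation. Compounds titrated up to 46 uM final, 2 h at 37 °C; luminescence read.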
# [6] = molecular target: Mitogen-activated protein kinase 10 (Mus musculus) (UniProt Q61831); experiment: JNK3 AlphaScreen Assay (AID 530; active means well fitted curve in either direction with a large enough effect, not every such curve was filed as active;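 further: kinase came from lysate of stimulated human HepG2 cells; signal reports phosphorylation of biotinylated GST-cJun 1-79 at Ser73 with 10 µM ATP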)
# Procedure, shortened: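 JNK3 came from HepG2 lysates pre-activated with IL-1beta and TNF-alpha and phosphorylated biotinylated GST-cJun (1-79) at 10 uM ATP, pH 7.6, room temperature. Compounds were titrated. AlphaScreen signal used anti-phospho-cJun (Ser73) antibody.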
# [7] = molecular target: 3',5'-cyclic-AMP phosphodiesterase 4B (Homo sapiens) (UniProt Q07343); experiment: qHTS Assay for Inhibitors of PDE-IV (AID 607; active means well fitted activation curve with a large enough effect in the main read-out, with a control signal flat, not every such curve was filed as active)
# Procedure, shortened: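 Live HEK293 cells with a modified cyclic nucleotide-gated (CNG) channel report intracellular cAMP via membrane-potential dye fluorescence (ex 535/em 590 nm). Endogenous PDE-IV was targeted. Compounds were tested at up to 22.9 uM final; RO 20-1724 100 uM served as control.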
# [8] = molecular target: Guanine nucleotide-binding protein G(i) subunit alpha-1 (Homo sapiens) (UniProt P63096); experiment: qHTS Assay for Inhibitors of RGS12 GoLoco Motif Activity (Green Fluorophore) (AID 879);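 further: negative values mean loss of peptide binding seen as reduced polarization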
# Procedure, shortened: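 Fluorescence polarization assay: 50 nM Gαi1 with 10 nM FITC-labeled RGS12 GoLoco peptide in 10 mM Tris pH 7.5, 150 mM NaCl, 0.1 mM GDP, 0.05% NP40, 10 min at room temperature with compound.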
# [9] = molecular target: Cytochrome P450 3A4 (Homo sapiens) (UniProt P08684); experiment: qHTS Assay for Activators of Cytochrome P450 3A4 (AID 885); further: nearly all actives have a fitted effect of over 65% in size
# Procedure, shortened: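 Quantitative HTS format: compounds preincubated with 20nM human CYP3A4 and Luciferin-PPXE substrate at KM, reaction started by NADPH regeneration, stopped after 60 min, luciferase luminescence read 20 min later.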
# [10] = qHTS Assay for Identification of Small Molecule Antagonists for Thrombopoietin (TPO) Signaling Pathway (AID 918); settings: TPO-dependent cell signaling reporter, antagonist mode; further: potency means the concentration at half of the fitted maximal effect; nearly all actives have a fitted effect of over 60% in size
# Procedure, shortened: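 Murine Ba/F3 cells stably expressing human TPO receptor and a Glycoprotein IIb promoter–luciferase reporter were IL-3-starved overnight, treated with compounds plus TPO (26 pM final, its EC50) for 24 hrs at 37 C, then read by luminescence.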
# [11] = molecular target: Muscarinic acetylcholine receptor M1 (Rattus norvegicus) (UniProt P08482); experiment: qHTS Assay for Antagonists of Acetylcholine Muscarinic M1 Receptor: Kinetic Measurement of Intracellular Calcium Response (AID 943);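 further: Fluo-4 calcium signal as peak divided by basal fluorescence over 4 min; nearly all actives have a fitted effect of over 75% in size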
# Chain of Muscarinic acetylcholine receptor M1 (Rattus norvegicus) (P08482 whole entry, looked up): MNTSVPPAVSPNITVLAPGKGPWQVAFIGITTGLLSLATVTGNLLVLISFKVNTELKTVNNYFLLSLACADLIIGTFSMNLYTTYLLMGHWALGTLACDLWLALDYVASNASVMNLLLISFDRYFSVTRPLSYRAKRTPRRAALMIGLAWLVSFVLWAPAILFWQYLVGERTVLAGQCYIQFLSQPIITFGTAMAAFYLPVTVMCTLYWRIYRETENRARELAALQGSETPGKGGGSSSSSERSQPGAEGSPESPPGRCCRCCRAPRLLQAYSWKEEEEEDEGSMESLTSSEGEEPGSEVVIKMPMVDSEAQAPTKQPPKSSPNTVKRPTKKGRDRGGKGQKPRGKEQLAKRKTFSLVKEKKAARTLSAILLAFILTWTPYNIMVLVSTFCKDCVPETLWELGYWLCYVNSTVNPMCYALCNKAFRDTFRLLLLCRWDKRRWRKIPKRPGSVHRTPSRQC
# Procedure, shortened: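 CHO cells stably expressing rat M1 were loaded with no-wash Fluo-4 dye for 1 h at 37C, pre-incubated 10 min with compound, then challenged with EC80 carbachol (100 nM final); kinetic calcium read 4 min, peak/basal ratio.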
# [12] = molecular target: Muscarinic acetylcholine receptor M1 (Rattus norvegicus) (UniProt P08482); experiment: qHTS Assay for Antagonists of Acetylcholine Muscarinic M1 Receptor: Measurement of IP-One Response (AID 944); further: nearly all actives have a fitted effect of over 75% in size
# Procedure, shortened: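 CHO cells expressing rat M1 receptor, recovered overnight, were pre-incubated 10 min with compound, then stimulated 30 min with carbachol at EC80 (200 nM) in LiCl-containing buffer, pH 7.4. IP1 accumulation was read by HTRF (620/665 nm).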
# [13] = molecular target: Pyruvate kinase (Leishmania mexicana) (UniProt Q27686); experiment: qHTS Validation Assay for Inhibitors of Leishmania Mexicana Pyruvate Kinase (AID 945)
# Chain of Pyruvate kinase (Leishmania mexicana) (Q27686 2-499 E452W): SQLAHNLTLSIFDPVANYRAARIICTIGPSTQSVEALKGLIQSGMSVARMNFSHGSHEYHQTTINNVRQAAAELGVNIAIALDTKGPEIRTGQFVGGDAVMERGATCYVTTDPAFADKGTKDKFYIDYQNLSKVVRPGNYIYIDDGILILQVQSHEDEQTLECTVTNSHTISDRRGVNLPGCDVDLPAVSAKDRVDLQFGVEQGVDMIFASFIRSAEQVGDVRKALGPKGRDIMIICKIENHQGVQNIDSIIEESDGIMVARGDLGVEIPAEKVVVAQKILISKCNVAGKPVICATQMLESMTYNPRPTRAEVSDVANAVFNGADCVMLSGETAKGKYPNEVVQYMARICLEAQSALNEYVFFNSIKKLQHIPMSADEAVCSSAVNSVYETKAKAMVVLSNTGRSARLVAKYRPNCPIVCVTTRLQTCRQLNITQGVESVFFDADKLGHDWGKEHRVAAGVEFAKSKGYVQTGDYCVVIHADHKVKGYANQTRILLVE
# Procedure, shortened: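 Substrate mix (0.5 mM PEP, 0.1 mM ADP, 7 mM MgCl2, 50 mM KCl, pH 7.2 imidazole) received compound by pin tool, then 0.2 nM LmPYK E451W. After 1 h at room temperature, PKLight was added and luminescence measured.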
# [14] = molecular target: Pyruvate kinase PKM (Homo sapiens) (UniProt P14618); experiment: qHTS Assay for Activators of Human Muscle Pyruvate Kinase (AID 954; active means well fitted curve in the direction sought with a large enough effect, not every such curve was filed as active)
# Chain of Pyruvate kinase PKM (Homo sapiens) (P14618 whole entry, looked up): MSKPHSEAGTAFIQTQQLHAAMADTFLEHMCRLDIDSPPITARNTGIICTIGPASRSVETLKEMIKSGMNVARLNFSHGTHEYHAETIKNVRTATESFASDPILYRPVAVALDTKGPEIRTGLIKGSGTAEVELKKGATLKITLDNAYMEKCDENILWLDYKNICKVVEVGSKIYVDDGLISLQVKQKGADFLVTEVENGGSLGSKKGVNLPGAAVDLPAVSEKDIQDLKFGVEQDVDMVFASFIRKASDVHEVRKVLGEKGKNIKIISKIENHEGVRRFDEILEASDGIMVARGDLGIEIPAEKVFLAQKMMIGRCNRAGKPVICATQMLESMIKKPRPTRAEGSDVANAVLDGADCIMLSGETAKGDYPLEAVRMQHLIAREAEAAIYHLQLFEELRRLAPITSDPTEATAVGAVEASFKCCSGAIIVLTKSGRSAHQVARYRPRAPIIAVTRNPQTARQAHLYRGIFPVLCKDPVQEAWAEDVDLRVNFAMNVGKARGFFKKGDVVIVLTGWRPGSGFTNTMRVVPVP
# Procedure, shortened: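 Enzyme was run at intermediate activity so both inhibitors and activators could be detected. ATP formed from ADP and PEP by 0.1 nM human PKM2 during a 1 h room-temperature incubation was quantified by coupled luciferase luminescence.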
# [15] = molecular target: Alpha-galactosidase A (Homo sapiens) (UniProt P06280); experiment: Counterscreen for Glucocerebrosidase Inhibitors: qHTS Assay for Human alpha-Galactosidase at pH 4.5 (AID 992)
# Chain of Alpha-galactosidase A (Homo sapiens) (P06280 whole entry, looked up): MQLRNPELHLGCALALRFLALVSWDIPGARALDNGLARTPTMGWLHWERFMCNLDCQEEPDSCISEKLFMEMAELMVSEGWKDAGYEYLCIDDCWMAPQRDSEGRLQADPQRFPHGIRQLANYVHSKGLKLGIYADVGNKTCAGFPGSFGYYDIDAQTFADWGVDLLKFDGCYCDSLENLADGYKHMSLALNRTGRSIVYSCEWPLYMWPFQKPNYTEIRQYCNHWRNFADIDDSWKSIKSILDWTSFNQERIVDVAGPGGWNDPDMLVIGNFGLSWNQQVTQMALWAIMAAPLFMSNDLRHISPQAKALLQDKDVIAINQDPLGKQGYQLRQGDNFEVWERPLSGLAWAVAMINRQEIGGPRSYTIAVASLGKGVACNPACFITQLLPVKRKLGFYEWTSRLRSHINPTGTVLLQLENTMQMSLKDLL
# Procedure, shortened: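 Read-out is 4-methylumbelliferone fluorescence (365 nm excitation, 440 nm emission) after a pH 10 NaOH/glycine stop. Reactions held 2 nM enzyme and 80 uM substrate at pH 4.5 for 20 min at room temperature.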
# [16] = molecular target: alpha-glucosidase (Oryza sativa, rice) (UniProt Q653V4); experiment: Counterscreen for Glucocerebrosidase Inhibitors: qHTS Assay for Rice alpha-Glucosidase at pH 5.0 (AID 997)
# Procedure, shortened: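 Rice alpha-glucosidase (4 nM final) with 400 uM 4-methylumbelliferyl-alpha-D-glucopyranoside in citrate buffer pH 5.0, 20 min at room temperature, stopped at pH 10; fluorescence 365/440 nm, compounds 0.7 nM–77 uM, AC50 from Hill fits.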
# [17] = molecular target: DNA repair nuclease/redox regulator APEX1 (Homo sapiens) (UniProt P27695); experiment: qHTS Validation Assay for Inhibitors of the Human Apurinic/apyrimidinic Endonuclease 1 (APE1) (AID 1705;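 further: TAMRA fluorescence gain over two minutes as APE1 cuts a quenched THF abasic duplex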)
# Procedure, shortened: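 qHTS, 1536-well. APE1 + cpd 15 min RT → 50 nM TAMRA/BHQ-2 THF-abasic dsDNA substrate → kinetic fluorescence, 3 reads/60 s; delta(read3−read1) = reaction progress. No-enzyme buffer = negative control.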
# [18] = Counterscreen for APE1 Inhibitors: Fluorescent Dye Displacement Validation Assay (AID 1707)
# Procedure, shortened: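 ThO 250 nM + dsDNA 50 nM (THF abasic site, 5'-TAMRA), Tris-HCl pH7.5/50mM NaCl/2 mM MgCl2/0.01% Tween-20; compounds pin-transferred; ex 480/em 540 nm endpoint. Neutral = no compound; no-DNA ThO wells = negative control.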
# [19] = qHTS for differential inhibitors of proliferation of Plasmodium falciparum line 7G8 (AID 1815);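 further: parasite growth measured after three days of incubation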
# [20] = qHTS for differential inhibitors of proliferation of Plasmodium falciparum line GB4 (AID 1816); settings: Potency: Plasmodium falciparum GB4 proliferation inhibition;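 further: parasite growth measured after 72 h incubation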
# [21] = qHTS for differential inhibitors of proliferation of Plasmodium falciparum line 3D7 (AID 1876);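 further: parasite growth measured after three days of culture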
# [22] = qHTS for differential inhibitors of proliferation of Plasmodium falciparum line D10 (AID 1877);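 further: parasites grown with compound for 72 h before DNA staining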
# [23] = qHTS for differential inhibitors of proliferation of Plasmodium falciparum line Dd2 (AID 1882); settings: Potency: Plasmodium falciparum Dd2 proliferation inhibition;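 further: compound exposure of 72 h on infected erythrocytes; nearly all actives have a fitted effect of over 65% in size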
# Procedure, shortened: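 SYBR Green I DNA fluorescence read-out, ex 485/em 535 nm. Signals were normalized to 0.29 uM artemisinin and DMSO wells, then corrected using vehicle-only plates flanking each stack. Parasite growth ran 72 h in erythrocytes before lysis.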
# [24] = qHTS for differential inhibitors of proliferation of Plasmodium falciparum line W2 (AID 1883); settings: Potency: Plasmodium falciparum W2 proliferation inhibition;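 further: parasites grown with compound for 72 h before lysis and staining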
# [25] = qHTS for differential inhibitors of proliferation of Plasmodium falciparum line HB3 (AID 1886); settings: Potency: Plasmodium falciparum HB3 proliferation inhibition;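 further: parasites grown with compound for 72 h before SYBR Green readout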
# [26] = molecular target: ATP-dependent DNA helicase Q1 (Homo sapiens) (UniProt P46063); experiment: qHTS Validation Assay for Inhibitors of RecQ-Like Dna Helicase 1 (RECQ1) (AID 2353)
# Chain of ATP-dependent DNA helicase Q1 (Homo sapiens) (P46063 whole entry, looked up): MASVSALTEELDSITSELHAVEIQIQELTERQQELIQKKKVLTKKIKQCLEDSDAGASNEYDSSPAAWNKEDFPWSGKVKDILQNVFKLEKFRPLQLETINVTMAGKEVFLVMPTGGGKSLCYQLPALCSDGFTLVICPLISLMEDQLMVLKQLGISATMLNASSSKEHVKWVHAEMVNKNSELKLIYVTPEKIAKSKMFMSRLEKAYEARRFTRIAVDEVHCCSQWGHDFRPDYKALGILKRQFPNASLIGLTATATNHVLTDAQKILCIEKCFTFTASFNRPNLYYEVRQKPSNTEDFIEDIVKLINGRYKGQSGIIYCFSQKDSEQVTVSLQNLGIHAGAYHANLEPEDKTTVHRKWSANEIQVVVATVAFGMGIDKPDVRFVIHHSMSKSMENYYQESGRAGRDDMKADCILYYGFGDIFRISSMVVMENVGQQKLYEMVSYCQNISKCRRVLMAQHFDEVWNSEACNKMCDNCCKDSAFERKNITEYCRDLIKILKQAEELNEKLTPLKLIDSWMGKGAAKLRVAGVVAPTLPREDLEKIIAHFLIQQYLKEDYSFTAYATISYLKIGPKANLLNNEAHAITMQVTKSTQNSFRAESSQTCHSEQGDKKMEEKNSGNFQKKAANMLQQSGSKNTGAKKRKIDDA
# Procedure, shortened: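 50 nM RECQ1T1 preincubated 15 min with compound in Tris pH 8.0 buffer with MgCl2, DTT, Tween-20 and 2.5 ug/ml poly(dI-dC); started with 200 nM TAMRA/BHQ-2 forked duplex and 2 mM ATP. Unwinding read as fluorescence (525/598 nm), two reads 2 h apart.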
# [27] = Validation screen for small molecules that induce DNA re-replication in MCF 10A normal breast cells (AID 463097); further: potency means the concentration at half of the fitted maximal effect; nearly all actives have a fitted effect of over 60% in size
# Procedure, shortened: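 Image-based qHTS: normal breast cells are incubated with compound for 48 hr, stained with Hoechst, and scanned for total nuclear fluorescence. Compounds raising the fraction of nuclei with elevated DNA content count as re-replication inducers.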
# [28] = molecular target: M-phase phosphoprotein 8 (Homo sapiens) (UniProt Q99549); experiment: qHTS Validation Assay for Inhibitors for MPP8 Chromodomain Interactions with Methylated Histone Tails (AID 488949); further: potency means the concentration at half of the fitted maximal effect; nearly all actives have a fitted effect of over 55% in size
# Procedure, shortened: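 50 nM MPP8 + 50 nM b-H3K9me3 peptide, PBS pH 7.4/0.01% Tween-20, 30 min RT; + cpd 30 min RT; + AlphaScreen donor/Ni-chelate acceptor beads 10 ug/mL final, 30 min dark; luminescence read.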
# [29] = molecular target: Transient receptor potential cation channel subfamily V member 1 (Homo sapiens) (UniProt Q8NER1); experiment: HTS Assay for Compounds that Act as Enhancers of the Vanilloid Receptor 1 (AID 488979)
# Chain of Transient receptor potential cation channel subfamily V member 1 (Homo sapiens) (Q8NER1 whole entry, looked up): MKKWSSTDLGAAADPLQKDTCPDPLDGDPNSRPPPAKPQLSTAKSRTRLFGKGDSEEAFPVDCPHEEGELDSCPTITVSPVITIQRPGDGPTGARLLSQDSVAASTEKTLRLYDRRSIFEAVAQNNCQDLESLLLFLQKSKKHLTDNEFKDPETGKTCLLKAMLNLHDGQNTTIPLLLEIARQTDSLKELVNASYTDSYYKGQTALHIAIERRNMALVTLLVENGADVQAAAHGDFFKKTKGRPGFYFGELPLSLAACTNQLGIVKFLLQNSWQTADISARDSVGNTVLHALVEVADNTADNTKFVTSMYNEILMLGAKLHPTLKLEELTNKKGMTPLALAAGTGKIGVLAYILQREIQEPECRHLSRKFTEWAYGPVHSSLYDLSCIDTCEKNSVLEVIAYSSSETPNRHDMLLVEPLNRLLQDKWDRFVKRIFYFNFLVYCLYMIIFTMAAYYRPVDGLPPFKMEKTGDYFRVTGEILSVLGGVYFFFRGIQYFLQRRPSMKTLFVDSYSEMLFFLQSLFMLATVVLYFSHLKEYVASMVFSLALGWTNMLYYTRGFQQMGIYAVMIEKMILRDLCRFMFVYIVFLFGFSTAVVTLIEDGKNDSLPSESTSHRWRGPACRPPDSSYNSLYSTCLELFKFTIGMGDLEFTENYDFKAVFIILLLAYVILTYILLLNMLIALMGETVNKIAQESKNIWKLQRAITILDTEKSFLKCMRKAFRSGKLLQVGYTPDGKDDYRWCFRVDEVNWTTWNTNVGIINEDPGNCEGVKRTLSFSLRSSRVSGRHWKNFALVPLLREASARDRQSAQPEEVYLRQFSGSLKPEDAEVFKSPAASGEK
# Procedure, shortened: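 TRPV1-expressing cells loaded with Fluo-8 calcium dye; compounds added and calcium influx read kinetically for 3 min (agonist phase), then capsaicin at EC20 added and read 2 min more for enhancement. Fluorescence ex 480/em 520 nm.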
# [30] = molecular target: Thyrotropin receptor (Homo sapiens) (UniProt P16473); experiment: qHTS Assay for Antagonists of the Thyroid Stimulating Hormone Receptor (AID 488980)
# Chain of Thyrotropin receptor (Homo sapiens) (P16473 whole entry, looked up): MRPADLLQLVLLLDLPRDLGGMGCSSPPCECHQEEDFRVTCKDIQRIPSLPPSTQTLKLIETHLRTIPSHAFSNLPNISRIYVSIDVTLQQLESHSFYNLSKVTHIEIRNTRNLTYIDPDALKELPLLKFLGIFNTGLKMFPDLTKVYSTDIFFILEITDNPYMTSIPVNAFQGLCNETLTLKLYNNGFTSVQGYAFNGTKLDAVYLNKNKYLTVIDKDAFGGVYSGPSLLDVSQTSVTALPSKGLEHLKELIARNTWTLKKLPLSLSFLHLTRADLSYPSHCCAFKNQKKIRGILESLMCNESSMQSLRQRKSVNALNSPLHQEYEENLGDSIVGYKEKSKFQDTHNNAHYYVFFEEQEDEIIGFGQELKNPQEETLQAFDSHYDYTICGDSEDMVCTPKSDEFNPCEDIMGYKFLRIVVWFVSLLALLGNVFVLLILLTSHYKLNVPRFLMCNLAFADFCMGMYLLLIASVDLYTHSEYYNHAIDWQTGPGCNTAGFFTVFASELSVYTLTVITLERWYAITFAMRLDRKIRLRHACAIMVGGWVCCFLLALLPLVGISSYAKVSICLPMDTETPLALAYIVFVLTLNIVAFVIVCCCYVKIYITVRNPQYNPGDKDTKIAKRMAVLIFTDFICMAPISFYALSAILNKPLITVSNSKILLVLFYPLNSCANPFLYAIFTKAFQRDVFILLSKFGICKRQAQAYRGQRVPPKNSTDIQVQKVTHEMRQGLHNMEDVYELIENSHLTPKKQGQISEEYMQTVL
# Procedure, shortened: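 Readout is cAMP by HTRF competition between cellular cAMP and cAMP-d2 for a cryptate-labelled antibody. Antagonism was assessed in TSHR-transfected HEK293 cells stimulated with 4 nM TSH (EC80, final) in the presence of RO 20-1724.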
# [31] = molecular target: Galactokinase (Homo sapiens) (UniProt P51570); experiment: qHTS Validation Assay for Inhibitors of Human Galactokinase (GALK) (AID 493189)
# Procedure, shortened: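 5 nM GALK / 100 uM galactose / 35 uM ATP, 20 mM HEPES pH8.0, 5 mM MgCl2, 60 mM NaCl, 1 mM DTT, 0.01% BSA (final). RT 1 h; Kinase-Glo Plus luminescence.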
# [32] = Validation screen for small molecules that induce DNA re-replication in SW480 colon adenocarcinoma cells (AID 504364)
# Procedure, shortened: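 SW480 cells seeded at 250 per well were exposed to compound or DMSO for 48 hr at 37 C, 5% CO2, then stained with Hoechst for 40 min. DNA content per nucleus was imaged (405 nm ex, 500-530 nm em).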
# [33] = molecular target: Voltage-gated inwardly rectifying potassium channel KCNH2 (Homo sapiens) (UniProt Q12809); experiment: qHTS Assay for Small Molecule Inhibitors of the Human hERG Channel Activity (AID 588834);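 further: top concentration of the series differs between compounds; lower thallium flux fluorescence means stronger hERG block; nearly all actives have a fitted effect of over 50% in size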
# Procedure, shortened: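 hERG-BacMam U2OS, 2000 cells/well; 0.7X FluxOR loading 1 hr RT dark; cpd ~10 min 37 °C; stim buffer; FDSS fluorescence 2 min @ 1 s; AC50 Hill fit.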
# [34] = system: Zika virus NS2B-NS3 protease; experiment: Primary screen GU AMC qHTS for Zika virus inhibitors (AID 1347154); further: nearly all actives have a fitted effect of over 70% in size
# Procedure, shortened: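 Unlinked Zika NS2B hydrophilic domain/NS3 protease domain noncovalent complex (25 nM final) in 10 mM Tris-HCl pH 8.0, 0.01% Tween 20, with AMC peptide substrate. Fluorescence (ex 340, em 450 nm) change over 15 min, room temperature; percent inhibition fitted to 4-parameter Hill equation.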
structure (smiles),measurement,setting,value
C[N+](C)(C)CCC(=O)c1cccc2ccccc12,Potency,[1],7.94 µM (active)
same,"activity change, negative = inhibition",[2],13.8% (active)
same,"activity, negative = inhibition",[3],-81.5% (active)
same,Potency,[4],> 46 µM
same,Potency,[5],> 46 µM
same,Potency,[6],inactive
same,Potency,[7],inactive
same,outcome,[8],inactive
same,Potency,[9],inactive
same,Potency,[10],2.51 µM (active)
same,Potency,[11],inactive
same,Potency,[12],inactive
same,Potency,[13],inactive
same,outcome,[14],inactive
same,outcome,[15],inactive
same,outcome,[16],inactive
same,Potency,[17],inactive
same,Potency,[18],inactive
same,Potency,[19],inactive
same,Potency,[20],inactive
same,Potency,[21],inactive
same,Potency,[22],inactive
same,Potency,[23],inactive
same,Potency,[24],inactive
same,Potency,[25],inactive
same,Potency,[26],inactive
same,Potency,[27],1.78 µM (active)
same,Potency,[28],10 µM (active)
same,outcome,[29],inactive
same,outcome,[30],inactive
same,outcome,[31],inactive
same,outcome,[32],inactive
same,Potency,[33],inactive
same,Potency,[34],inactive
